Measurements as given in PubChem BioAssay.
Unmarked numbers belong to inactive results. For some assays here: Measured potencies and affinities stand elsewhere. Activity calls are given as the source filed them. Unless noted, no rule for the calls is given here.

What was measured:
[1] = antimalarial activity against Dd2 strain (AID 2302;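 active = growth inhibition above 50% at the single 2 µM test dose, taken to imply half-maximal potency below 2 µM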;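 also: 0% = DMSO untreated growth and 100% = chloroquine plus artemisinin killed control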); settings: P. falciparum Dd2 in RBCs, LDH growth readout, 72 h; at 2 µM; hits give high values
[2] = HepG2 cytotoxicity, primary screen, cytotoxicity control for P. falciparum antimalarial project, cell-based, ATP luminescence (AID 2303;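 active = inhibition above 50%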;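 also: 0% = DMSO wells and 100% = digitonin-killed cells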); settings: HepG2 viability, 24-48 h, at 10 µM, hits give high values
[3] = molecular target: L-lactate dehydrogenase (Plasmodium falciparum (isolate CDC / Honduras)) (UniProt Q27743); experiment: PfLDH activity inhibition – cell lysate, 3D7 strain, counter-screen for P. falciparum growth inhibition project (AID 2304);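 also: 0% = vehicle and 100% = reference inhibitor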; settings: P. falciparum 3D7 crude extract, LDH APAD/NBT absorbance; at 2 µM; hits give high values
[4] = inhibition of 3D7 malaria parasite growth – strain 3D7 (AID 2306);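 also: 0% = DMSO wells and 100% = chloroquine plus artemisinin control wells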; settings: P. falciparum 3D7 erythrocytic growth, LDH absorbance, 72 h; at 2 µM; hits give high values
[5] = molecular target: Calcium-dependent protein kinase 1 (Plasmodium falciparum (isolate 3D7)) (UniProt P62344); experiment: PfCDPK1 kinase inhibitors, biochemical, TCAMS library (AID 1159585; cut-off not given, nearly all actives have IC50 up to about 0.98 µM;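 also: inhibitors leave more ATP so luminescence rises with inhibition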); settings: recombinant PfCDPK1, Kinase-Glo ATP depletion luminescence
[6] = molecular target: Plasmodium falciparum protein kinase 6 (PK6, PF3D7_1337100) (UniProt Q8IDW1); experiment: PfPK6 kinase inhibitors, biochemical, TCAMS library (AID 1159586); settings: recombinant PfPK6, Kinase-Glo ATP depletion luminescence
[7] = molecular target: Protein kinase 7 (PK7), Plasmodium falciparum 3D7 (PF3D7_0213400) (UniProt Q7YTF7); experiment: inhibition of Plasmodium PK7 catalytic activity – biochemical, TCAMS antimalarial set, Kinase-Glo luminescence (AID 1159587); settings: recombinant PfPK7, Kinase-Glo ATP depletion luminescence
[8] = molecular target: Calcium-dependent protein kinase 4 (Plasmodium falciparum (isolate 3D7)) (UniProt Q8IBS5); experiment: PfCDPK4 kinase inhibitors, biochemical, TCAMS library (AID 1159588; cut-off not given, nearly all actives have IC50 up to about 0.91 µM); settings: recombinant PfCDPK4, Kinase-Glo ATP depletion luminescence
Sequence of Calcium-dependent protein kinase 4 (Plasmodium falciparum (isolate 3D7)) (Q8IBS5 whole entry, looked up): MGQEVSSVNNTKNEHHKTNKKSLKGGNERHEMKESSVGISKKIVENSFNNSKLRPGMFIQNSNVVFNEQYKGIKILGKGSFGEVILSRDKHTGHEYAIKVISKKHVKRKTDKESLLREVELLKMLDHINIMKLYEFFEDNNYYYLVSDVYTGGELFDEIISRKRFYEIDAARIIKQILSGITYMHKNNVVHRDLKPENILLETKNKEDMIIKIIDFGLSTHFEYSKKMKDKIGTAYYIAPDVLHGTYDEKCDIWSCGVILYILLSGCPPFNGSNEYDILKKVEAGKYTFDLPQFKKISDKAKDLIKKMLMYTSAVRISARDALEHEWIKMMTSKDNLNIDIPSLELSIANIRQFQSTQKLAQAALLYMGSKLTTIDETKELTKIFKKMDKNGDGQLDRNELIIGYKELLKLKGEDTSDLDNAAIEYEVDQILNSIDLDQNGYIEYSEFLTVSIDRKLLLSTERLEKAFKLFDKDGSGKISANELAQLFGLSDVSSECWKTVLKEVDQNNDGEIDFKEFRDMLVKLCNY

Sequence of Calcium-dependent protein kinase 1 (Plasmodium falciparum (isolate 3D7)) (P62344 whole entry, looked up): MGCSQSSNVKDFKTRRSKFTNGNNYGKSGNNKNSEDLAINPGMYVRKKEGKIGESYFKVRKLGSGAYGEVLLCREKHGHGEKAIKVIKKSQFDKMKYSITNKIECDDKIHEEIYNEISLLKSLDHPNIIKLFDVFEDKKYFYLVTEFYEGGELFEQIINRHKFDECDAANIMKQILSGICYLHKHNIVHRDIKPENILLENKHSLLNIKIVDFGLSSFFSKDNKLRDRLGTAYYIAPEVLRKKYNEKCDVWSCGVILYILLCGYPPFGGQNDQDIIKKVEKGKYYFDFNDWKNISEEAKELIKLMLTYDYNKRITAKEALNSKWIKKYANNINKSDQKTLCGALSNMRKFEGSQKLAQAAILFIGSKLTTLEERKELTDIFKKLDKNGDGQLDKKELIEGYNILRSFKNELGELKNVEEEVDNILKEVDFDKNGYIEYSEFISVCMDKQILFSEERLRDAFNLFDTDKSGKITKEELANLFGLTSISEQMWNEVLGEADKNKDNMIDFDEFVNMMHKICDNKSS
Sequence of L-lactate dehydrogenase (Plasmodium falciparum (isolate CDC / Honduras)) (Q27743 whole entry, looked up): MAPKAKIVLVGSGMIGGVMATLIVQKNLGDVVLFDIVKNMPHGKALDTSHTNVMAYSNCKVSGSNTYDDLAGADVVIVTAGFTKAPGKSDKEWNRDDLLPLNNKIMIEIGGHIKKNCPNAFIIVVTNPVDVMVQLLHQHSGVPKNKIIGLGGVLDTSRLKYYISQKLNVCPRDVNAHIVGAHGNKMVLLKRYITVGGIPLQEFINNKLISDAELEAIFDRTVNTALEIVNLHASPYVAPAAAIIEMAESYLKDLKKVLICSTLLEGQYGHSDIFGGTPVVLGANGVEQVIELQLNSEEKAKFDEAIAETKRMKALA
Sequence of Plasmodium falciparum protein kinase 6 (PK6, PF3D7_1337100) (Q8IDW1 1-305): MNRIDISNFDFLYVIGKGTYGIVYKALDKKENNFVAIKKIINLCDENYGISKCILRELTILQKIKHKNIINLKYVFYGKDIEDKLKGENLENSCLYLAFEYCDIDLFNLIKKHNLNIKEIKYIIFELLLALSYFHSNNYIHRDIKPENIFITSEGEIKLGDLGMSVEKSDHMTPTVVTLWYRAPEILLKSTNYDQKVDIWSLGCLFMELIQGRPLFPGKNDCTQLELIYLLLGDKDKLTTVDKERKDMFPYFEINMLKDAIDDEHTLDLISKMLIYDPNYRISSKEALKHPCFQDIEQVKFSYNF
Sequence of Protein kinase 7 (PK7), Plasmodium falciparum 3D7 (PF3D7_0213400) (Q7YTF7 1-343): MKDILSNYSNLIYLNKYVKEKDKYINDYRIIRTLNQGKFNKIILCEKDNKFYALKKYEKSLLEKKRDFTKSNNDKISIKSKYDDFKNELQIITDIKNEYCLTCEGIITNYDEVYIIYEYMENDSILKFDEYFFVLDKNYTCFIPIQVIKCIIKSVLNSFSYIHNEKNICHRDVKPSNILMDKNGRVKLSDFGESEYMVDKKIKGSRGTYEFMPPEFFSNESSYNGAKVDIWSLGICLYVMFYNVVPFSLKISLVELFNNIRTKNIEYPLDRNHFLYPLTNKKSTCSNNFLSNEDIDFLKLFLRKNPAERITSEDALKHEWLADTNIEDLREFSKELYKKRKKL

SMILES | growth inhibition [1] | inhibition [2] | inhibition [3] [%] | growth inhibition [4] | outcome [5] | outcome [6] | outcome [7] | outcome [8]
CC(C)Cn1cc(C2CCN(CCN3CCC(CNC(=O)c4ccc(NC(=O)c5ccc(Cl)cc5)cc4)CC3)CC2)c2ccccc21 | 99% (active) | 28% | -2 | 101% (active) | inactive | inactive | inactive | inactive
Nc1c2ccccc2nc2ccc(Cl)cc12 | 100% (active) | 55% (active) | 6 | 101% (active) | inactive | inactive | inactive | inactive
CCc1ccc(C2CCN(CCCCNC(=O)c3ccc(NC(=O)c4ccc(Cl)cc4)cc3)CC2)c(OC(C)=O)c1 | 100% (active) | 48% | 0 | 91% (active) | inactive | inactive | inactive | inactive
CCc1ccc2c(c1O)CCN(C)C2Cc1ccccc1Cl (stereo not given) | 99% (active) | 13% | -3 | 99% (active) | inactive | inactive | inactive | inactive
OC1CCCN(Cc2cccc(-c3ccc(-c4nc5ccc(C(F)(F)F)cc5[nH]4)cc3)c2)C1 (stereo not given) | 91% (active) | 27% | 4 | 100% (active) | inactive | inactive | inactive | inactive
COc1ccc(CNc2cc(C)nc3sc4c(c23)CCC2(C4)OCCO2)cc1 | 2% | 4% | -7 | 96% (active) | inactive | inactive | inactive | inactive
O=C(/C=C/c1ccccc1Cl)Nc1ccc(Br)c(OCCN2CCN(CCN3CCOCC3)CC2)c1 | 91% (active) | 22% | -3 | 98% (active) | inactive | inactive | inactive | inactive
CCCC(CNCc1ccccc1)CNc1cc(=O)c2ccccc2[nH]1 (stereo not given) | 21% | 2% | 3 | 86% (active) | inactive | inactive | inactive | inactive
Cc1cc(C(=O)N(Cc2ccc(-c3ccc(CNCCc4ccc(S(C)(=O)=O)cc4)cn3)cc2)C(C)CN(C)C)ccc1[N+](=O)[O-] (stereo not given) | 46% | 17% | -1 | 99% (active) | inactive | inactive | inactive | inactive
Cc1cccc2[nH]c(-c3cccc(-c4ccc(NC(=O)C(C)CN5CCOCC5)cc4)c3)nc12 (stereo not given) | 30% | 7% | 2 | 93% (active) | inactive | inactive | inactive | inactive
CN1CCC[C@H]1COc1ccc(CN2CC[C@H](NC(=O)c3ccc(Cl)c(Cl)c3)C2)cc1Cl | 44% | 53% (active) | -2 | 97% (active) | inactive | inactive | inactive | inactive
CCOC(=O)NC1=NC(C)(C)N(OCc2ccc(Cl)c(Cl)c2)C(N)=N1 | 90% (active) | 66% (active) | -5 | 96% (active) | inactive | inactive | inactive | inactive
Cc1ccc(C(=O)Nc2ccc(-c3nc4ccccc4[nH]3)cc2)cc1S(=O)(=O)N1CCOCC1 | 16% | 56% (active) | 4 | 90% (active) | inactive | inactive | inactive | inactive
O=C(C=Cc1ccc(Cl)c(Cl)c1)NCCCCCN1CCC(CCNC(=O)c2sc3ccccc3c2Cl)CC1 | 6% | 27% | -5 | 88% (active) | inactive | inactive | inactive | inactive
CCCC(CC)n1ccc2c3c(N)nc(N)nc3ccc21 (stereo not given) | 97% (active) | 67% (active) | 0 | 94% (active) | inactive | inactive | inactive | inactive
CCCC(=O)Nc1ccc(Nc2nc(C)cc(N3CCCC3)n2)cc1 | 46% | 31% | 4 | 100% (active) | inactive | inactive | inactive | inactive
O=C(Nc1ccc(OC2CCN(Cc3ccc(F)cc3)C2)cc1)c1ccco1 (stereo not given) | 69% (active) | -3% | -1 | 88% (active) | inactive | inactive | inactive | inactive
COc1ccc(CCNCCCCCNCCCc2ccc(Cl)cc2)cc1OC | 2% | 24% | 2 | 101% (active) | inactive | inactive | inactive | inactive
CCCC(=O)NC(c1ccc(C)cc1)c1ccc2cccnc2c1O (stereo not given) | 45% | 52% (active) | -4 | 88% (active) | inactive | inactive | inactive | inactive
CCCCCCC1(C)N=C(N)N=C(N)C1c1ccc(Cl)c(Cl)c1 (stereo not given) | 43% | 18% | -9 | 94% (active) | inactive | inactive | inactive | inactive

SMILES | growth inhibition [1] | inhibition [2] | inhibition [3] [%] | growth inhibition [4] | outcome [5] | outcome [6] | outcome [7] | outcome [8]
CN1CCC(Oc2ccc(CN3CC[C@H](NC(=O)c4ccc(Cl)c(F)c4)C3)c3ccccc23)C1 (stereo not given in full) | 65% (active) | 51% (active) | 3 | 101% (active) | inactive | inactive | inactive | inactive
CC(=O)Nc1cccc(CNc2cc(C)nc(Nc3ccc(C)cc3)n2)c1 | 23% | 18% | 0 | 82% (active) | inactive | inactive | inactive | inactive
NC(=O)c1ccsc1NC(=O)CNC(c1ccc(F)cc1)c1cccs1 (stereo not given) | 71% (active) | 31% | -2 | 92% (active) | inactive | inactive | inactive | inactive
c1ccn2c(Sc3ncnc4sccc34)ncc2c1 | 100% (active) | -14% | 2 | 100% (active) | inactive | inactive | inactive | inactive
COc1cc2ncnc(Nc3ccc(OCc4ccccc4)c(I)c3)c2cc1OC | 62% (active) | 11% | 5 | 98% (active) | inactive | inactive | inactive | inactive
CC(C)COc1ccc(Cl)cc1Cc1ccc(-c2nc3ccc(N4CCN(C)CC4)cc3[nH]2)o1 | 41% | 6% | 0 | 102% (active) | inactive | inactive | inactive | inactive
Cc1cc(C2CCN(CCCCNC(=O)c3ccc(-c4ccc(C(F)(F)F)cc4)cc3)CC2)c(C)cc1OCC#N | 58% (active) | 40% | 3 | 100% (active) | inactive | inactive | inactive | inactive
CC(C)C[C@@H](C(=O)N[C@@H](CCCCNC(=O)OCc1ccccc1)C(=O)Nc1nccs1)[C@H](C)N(O)C=O | 98% (active) | -2% | 8 | 99% (active) | inactive | inactive | inactive | inactive
COc1ccc(-c2csc3ncnc(Cl)c23)cc1 | 97% (active) | -15% | 5 | 96% (active) | inactive | inactive | inactive | inactive
O=C(CC1CCCCC1)NCC(NCCCNc1cc(=O)c2ccccc2[nH]1)c1cc(Br)cc(Br)c1 (stereo not given) | 52% (active) | 8% | 0 | 95% (active) | inactive | inactive | inactive | inactive
Cc1sc(N2CCCCC2)nc1C(=O)Nc1ccc(F)cc1C(F)(F)F | 35% | -18% | 2 | 86% (active) | inactive | inactive | inactive | inactive
CC1CN(c2ccc(NC(=O)c3cccs3)cc2)CCN1Cc1cccc(F)c1 (stereo not given) | 96% (active) | 5% | 0 | 96% (active) | inactive | inactive | inactive | inactive
O=C(/C=C/c1ccc(Cl)c(Cl)c1)NCCCCCN1CCC(CCNC(=O)C2(c3ccc(Cl)cc3)CC2)CC1 | 16% | 96% (active) | -3 | 91% (active) | inactive | inactive | inactive | inactive
COc1ccccc1Cc1nc2ccccc2nc1SCC(=O)Nc1cccc(C(F)(F)F)c1 | 91% (active) | 8% | 0 | 97% (active) | inactive | inactive | inactive | inactive
Cc1ccc(F)c(OCC2CCN(c3ncc(C(=O)NC4CC4)cc3Cl)CC2)c1 | 95% (active) | 9% | -3 | 96% (active) | inactive | inactive | inactive | inactive
CC(OC(=O)c1ccc(C(=O)NCC2CC2)cc1)C(C)(C)C (stereo not given) | 86% (active) | 10% | -3 | 93% (active) | inactive | inactive | inactive | inactive
COc1ccc2ncc(C#N)c(CCN3[C@@H]4CC[C@H]3CC(NCc3ccc5c(n3)NC(=O)CS5)C4)c2c1 (stereo not given in full) | 27% | 6% | -1 | 95% (active) | inactive | inactive | inactive | inactive
CCCCc1ccc(-c2ccc(-c3c(C)[nH]c(C)c(Br)c3=O)cn2)cc1 | 96% (active) | -7% | 1 | 98% (active) | inactive | inactive | inactive | inactive
CC(C)c1ccc(NC(=O)c2ccc(C(=O)NC3CCN(CC4CCCCC4)CC3)cc2)cc1 | 5% | 34% | -2 | 98% (active) | inactive | inactive | inactive | inactive
Cc1cc(N2CCOCC2)nc2ccc(NC(=O)c3ccc(Cl)c([N+](=O)[O-])c3)cc12 | 15% | 12% | 3 | 98% (active) | inactive | inactive | inactive | inactive
